In the library only some 3.6% were active in any assay of this set; here they are far more common.
BoNT-A LC inh2 – BoNT A light chain protease inhibition | 0.17% of 360,000 active | multiplex microsphere protease substrate cleavage, flow cytometry | inhibition, % at 10 µM; further: plate controls were buffer without enzyme for full effect and enzyme alone for no effect
3CLpro inhibitor – SARS-CoV 3CLpro protease inhibition; inhibition, % at 6 µM; 0.14% of 290,000 active; AID 1706; recombinant SARS-CoV 3CLpro, quenched FRET peptide cleavage; in the data active means inhibition above about 12%
BJeLR viability – kills HRASV12-expressing BJeLR cells. BJeLR (HRASV12) viability, CellTiter-Glo ATP luminescence, 48 h. inhibition, % (no concentration beside the values). 0.17% of 300,000 active; in the data active means inhibition above about 50%; inconclusive means no clear call, values can overlap the other calls
Autofluor counter – compound fluorescence in toxin protease inhibitor counterscreen. compound autofluorescence counterscreen, microsphere flow cytometry; active compounds read high. fluorescence intensity (no concentration beside the values). 3.1% of 360,000 active. AID 624483; in the data active means fluorescence intensity above about 16000; inconclusive means no clear call, values can overlap the other calls
BoNT F protease – inhibitors of Botulinum neurotoxin F light chain protease; 0.22% of 360,000 active; AID 588497; inhibition, % at 10 µM; Multiplex microsphere protease cleavage assay, flow cytometry; in the data active means inhibition above about 35%, passing the limit was not always enough; inconclusive means no clear call, values can overlap the other calls; further: plate controls were buffer without enzyme for full effect and enzyme alone for no effect
Anthrax LF prot – inhibitors of Bacillus anthracis lethal factor protease | multiplex microsphere protease cleavage assay, LF | P15917 | 0.12% of 360,000 active | AID 588501 | inhibition, % at 10 µM; further: plate controls were buffer without enzyme for full effect and enzyme alone for no effect
Target sequence (P15917 whole entry, looked up): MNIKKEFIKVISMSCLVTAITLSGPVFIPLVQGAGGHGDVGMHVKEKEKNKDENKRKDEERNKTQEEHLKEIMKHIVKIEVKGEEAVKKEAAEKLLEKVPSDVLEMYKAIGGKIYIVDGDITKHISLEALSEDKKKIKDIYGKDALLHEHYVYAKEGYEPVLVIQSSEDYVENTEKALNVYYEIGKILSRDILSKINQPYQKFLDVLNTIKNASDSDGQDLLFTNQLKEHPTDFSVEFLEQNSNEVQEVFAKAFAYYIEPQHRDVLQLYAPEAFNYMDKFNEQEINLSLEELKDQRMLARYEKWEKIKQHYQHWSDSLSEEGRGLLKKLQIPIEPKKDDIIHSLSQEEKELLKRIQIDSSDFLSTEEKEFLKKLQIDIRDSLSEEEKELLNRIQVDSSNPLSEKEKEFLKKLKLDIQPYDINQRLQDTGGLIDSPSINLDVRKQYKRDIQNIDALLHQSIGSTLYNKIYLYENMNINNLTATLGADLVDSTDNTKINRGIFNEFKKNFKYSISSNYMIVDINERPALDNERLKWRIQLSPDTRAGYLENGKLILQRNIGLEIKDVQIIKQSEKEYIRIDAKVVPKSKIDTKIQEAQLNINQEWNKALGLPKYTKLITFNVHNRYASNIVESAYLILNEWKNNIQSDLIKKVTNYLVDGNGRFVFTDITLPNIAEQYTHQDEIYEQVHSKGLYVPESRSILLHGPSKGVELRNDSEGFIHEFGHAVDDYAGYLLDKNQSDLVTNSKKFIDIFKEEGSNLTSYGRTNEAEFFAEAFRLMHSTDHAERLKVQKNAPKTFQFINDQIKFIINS
The depositor's hits bear a star; ? = inconclusive; / = not tested or not shown. Unless noted, no stated cut-off is given here; in the data, active means inhibition above about 30%; inconclusive means no clear call, values can overlap the other calls; inactive means below that.

SMILES	BoNT-A LC inh2	3CLpro inhibitor	BJeLR viability	Autofluor counter	BoNT F protease	Anthrax LF prot
CC(NC(=O)c1ccco1)C1CCCO1 (stereo unspecified)	0	3	3	7703	-5	1
CN(C)c1ccc(S(=O)(=O)N2CCCCC2)cc1NC(=O)CN1C(=O)NC2(CCCC2)C1=O	-1	/	0	5075	?	-7
CCC(CC)C(=O)Nc1cccc(S(=O)(=O)c2cccc(NC(=O)C(CC)CC)c2)c1	-1	0	0	16846*	-1	-1
N#Cc1c(=O)c2nc(NCc3ccccc3)ncc2n2ccccc12	0	-2	-3	23674*	0	3
N#CCc1ccc(NS(=O)(=O)c2cccs2)cc1	-1	4	6	16560*	-3	-2
COc1ccc(-c2nnc(SCc3c(C)noc3C)n2N)cc1OC	0	2	-11	19531*	-1	0
CCOC(=O)C1C(c2ccccc2)C(C(=O)OCC)C1c1ccccc1 (stereo unspecified)	0	0	1	9355	-7	1
O=C(Cc1ccc(NC(=O)C2CCCN(C(=O)C3CCC3)C2)cc1)Nc1cccc(C(=O)N2CCCCC2)c1 (stereo unspecified)	0	/	/	3888	-3	-6
CCn1cc(C(=O)NCc2ccco2)c(=O)c2cc(S(=O)(=O)N3CCCCCC3)ccc21	?	1	17	21862*	0	-4
CC1CCCC(NC(=O)NC(=O)COC(=O)C2=NN(c3ccccc3)C(=O)CC2)C1C (stereo unspecified)	0	/	/	3715	2	-2
CCN(CC(=O)NCc1ccc(Cl)cc1)CC(=O)NC1(C#N)CCCC1	3	4	-1	2790	2	-4
CC(C)Cn1c(=O)c(C(=O)N/N=C/c2cccc(F)c2)c(O)c2ccccc21	0	-6	-6	1995	-1	-2
CCOc1ncccc1C(=O)Nc1ccc(S(=O)(=O)N2CC(C)CC(C)C2)cc1 (stereo unspecified)	-2	/	/	4015	-11	-5
[O-][N+]1=c2ccc(Nc3ccccc3)cc2=NC12CCCCC2	-1	4	24	16589*	-15	-8
O=c1c2ccccc2nc(-c2ccoc2)n1-c1ccccc1Cl	1	2	-1	22805*	2	-2
COc1ccc(NC(=O)Cn2c(=O)cnc3ccccc32)cc1S(=O)(=O)N1CCCCC1	0	/	18	6179	-12	-2
CCCOc1cccc(C(=O)N(Cc2ccccc2)C2CCS(=O)(=O)C2)c1 (stereo unspecified)	-2	0	11	6029	1	1
Cc1cccc(-n2c(C)cc(C=C3C(=O)c4ccccc4C3=O)c2C)c1	7	4	-5	6839	-7	8
Cn1c(=O)oc2cc(S(=O)(=O)NCCN3CCCCCC3)ccc21	?	0	1	21921*	-13	-5
Cc1ccc2[nH]c(=O)c(N3CCOCC3)c(-c3ccccc3)c2c1	?	0	2	25661*	-8	-3
Cc1nn(C)cc1CNC(=O)c1ccccc1Br	?	1	11	16520*	2	-2
CC1(C)C(c2cccs2)=[N+]([O-])C2(CCCCC/C2=N\O)N1O (stereo unspecified)	-2	3	8	24784*	-4	-1
C[C@H]1CCCCO[C@H](CN(C)S(=O)(=O)c2cn(C)cn2)[C@@H](C)CN([C@@H](C)CO)C(=O)c2cc(NS(=O)(=O)c3ccccc3)ccc2O1	0	/	/	3459	0	-2
CCOC(=O)c1[nH]c(C)c(C(=O)OCC(=O)NC(=O)NC(C)(C)C)c1C	1	-4	-2	20160*	4	-2
COc1ccccc1N1CCN(CC(O)COc2c(OC)cccc2OC)CC1 (stereo unspecified)	1	0	7	19582*	1	-1
SMILES	BoNT-A LC inh2	3CLpro inhibitor	BJeLR viability	Autofluor counter	BoNT F protease	Anthrax LF prot
CCOC(=O)CSc1nc2sc3c(c2c(=O)n1-c1ccccc1)CCN(C(C)C)C3	56*	3	-27	5608	4	6
COc1ccc(OC)c(S(=O)(=O)Nc2cccc(F)c2)c1	-1	0	-3	16709*	1	-1
COCCN1CCc2c(C)nc3c(-c4ccc(OC)c(OC)c4)cnn3c21	1	-4	2	9041	2	-11
COc1cccc(N2CCN(C(=O)C3C4C=CC5(CN(Cc6ccccc6Cl)C(=O)C35)O4)CC2)c1 (stereo unspecified)	-1	-1	16	23129*	1	-2
COc1cc(Cl)c(C)cc1NC(=O)COC(=O)c1cnc(C)cn1	0	-7	-4	2629	1	-2
CCC(C)c1ccc(NC(=O)CN(C)CC(=O)Nc2cccc(OC)c2)cc1 (stereo unspecified)	-1	8	2	4180	-2	-3
Fc1ccc(CNC2CN3CCC2CC3)cc1 (stereo unspecified)	1	3	-2	3452	-11	-8
CC(C)CC1C(=O)N(Cc2cn(Cc3ccco3)nn2)CCS(=O)(=O)N1Cc1ccc(-c2ccc(F)cc2)cc1 (stereo unspecified)	0	/	/	3789	3	-4
C/C(N)=C(/C#N)C(=O)CSc1nnc(-c2ccccc2Br)o1	-1	3	3	4690	-21	-5
COc1ccc(S(=O)(=O)N2CCOCC2)cc1NC(=O)CN1CCCc2ccccc21	-1	/	/	4529	-10	-11
COc1ccc(C(=O)NNC(=O)CCn2nnc(-c3ccc(Cl)cc3)n2)cc1OC	0	5	-18	4258	-4	-6
CCOC(=O)c1cn(CC)c2cc3c(cc2c1=O)OCO3	0	/	-2	3810	-7	-10
Cc1sc(NC(=O)C2CCCCC2C(=O)O)c(C(N)=O)c1C (stereo unspecified)	1	-6	0	23098*	-1	-1
Cc1ccc(S(=O)(=O)NC2CCC(C(=O)O)CC2)cc1 (stereo unspecified)	-1	3	-6	17170*	-3	1
CSCC[C@H](NC(=O)OC(C)(C)C)C(=O)N1CCC(C(=O)N[C@@H](C)C(=O)O)CC1	?	1	14	20586*	0	0
CSCCC(NC(=O)c1ccccc1Br)C(=O)N1CCN(C/C=C/c2ccccc2)CC1 (stereo unspecified)	0	/	/	3347	0	-8
Cc1ccc(CNC(=O)CN2C(=O)c3ccccc3S2(=O)=O)cc1	1	-3	-6	4378	1	1
O=c1ccc(-c2ccccc2)n[nH]1	1	9	4	12407	6	-2
Cc1ccc(NC(=O)CCc2ccc(S(=O)(=O)NC3CCCCC3)cc2)cc1	0	4	0	2948	-3	-1
COCCNC(=O)C1CCN(S(=O)(=O)c2c(C)noc2/C=C/c2cccs2)CC1	1	0	4	3457	2	5
COc1ccc(OCC(=O)N/N=C2\CCCc3ccccc32)cc1	-1	-1	7	2470	-19	2
O=C(Oc1ccc(N(Cc2cccs2)C2=NS(=O)(=O)c3ccccc32)cc1)c1ccccc1	?	0	-5	23485*	-4	-7
Cc1c(C(=O)N2CCCCC2C)sc2nc3n(c(=O)c12)CCC3 (stereo unspecified)	-3	-1	4	4909	3	-4
COC(=O)Nc1ccc(S(=O)(=O)N(CCO)CCO)cc1	1	3	5	22684*	2	0

Screening results (PubChem)
